# Bioassay records: PubChem BioAssay, several laboratories
# Shown are actives, neighbours in structure and some others; about 4.5% of the full set was active somewhere.
# 697 NFkB inh – inhibitors of the PMA/ionomycin-induced NF-kB reporter in 697 B cells; 697 B-cell NF-kB luciferase reporter, 16 h; inhibition, % at 4 µM; 0.33% of 330,000 active; AID 435022; in the data active = inhibition above about 35%
# Mdm2 MdmX PPI – human Mdm2/MdmX binding inhibition. 3% of 330,000 active. SaOS-2 split-luciferase Mdm2/MdmX complementation, luminescence. inhibition, % at 8 µM;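 active = inhibition of at least 50% at 8 µM in the primary screen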
# CSC inhib – blocks cancer stem cells. cancer stem cell-like cells viability, luminescence. inhibition, % at 7.5 µM. 1.1% of 300,000 active. AID 2717; in the data active = inhibition above about 75%; tested in HMLE shEcad cells
# Jurkat NFkB inh – inhibitors of the PMA/ionomycin-induced NF-kB reporter in Jurkat cells. PMA/ionomycin-induced NF-kB luciferase reporter, luminescence. inhibition, % at 4 µM. 0.53% of 330,000 active; in the data active = inhibition above about 50%
# Beta apoptosis – beta cell apoptosis inhibition; INS-1E cytokine-induced death, ATP luminescence, 48 h; percent of positive-control rescue, neutral wells zero; protection from apoptosis, % (concentration not given with the values); 0.8% of 300,000 active; AID 435005;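 active = Every replicate reaches about 75%, or at least half do and their mean reaches it too, limit read from the data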;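 also: 0% = cytokine-treated negative control wells and 100% = positive control rescue; higher means more ATP so stronger rescue from cytokine killing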
# Gli-Sufu antag – antagonists of Gli-Sufu signaling; 0.74% of 340,000 active; inhibition, % at 5 µM; Sufu-KO-LIGHT fibroblasts, Gli luciferase reporter luminescence; AID 588413;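 active = inhibition above about 55%, limit read from the data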;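 also: 0% = DMSO-treated cells and 100% = wells with medium but no cells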
# Mdm2-MdmX conf – confirmation of human Mdm2/MdmX interaction inhibitors | shares compounds with Mdm2 MdmX PPI | Mdm2-MdmX binding, luminescent assay | inhibition, % at 8 µM | 55% of 10,000 active; in the data active = inhibition above about 40%
# FLuc counter – inhibits full-length luciferase, flagging false Mdm2/MdmX hits | shares compounds with Mdm2 MdmX PPI | SaOS-2 full-length luciferase counterscreen, luminescence | inhibition, % at 8 µM | 77% of 6,200 active;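 active = mean inhibition at 8 µM reaching about 37%, which flags the compound as non-specific, limit read from the data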;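 also: p53-null SaOS-2 cells with luciferase driven by a doxycycline-inducible promoter; compound on cells about two nights before reading with doxycycline added after day one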
# Active calls of the source: *; / = no result shown.
SMILES,697 NFkB inh,Mdm2 MdmX PPI,CSC inhib,Jurkat NFkB inh,Beta apoptosis,Gli-Sufu antag,Mdm2-MdmX conf,FLuc counter
O=C(NCCS(=O)(=O)NCc1ccccn1)c1ccccc1,-15,-1,-10,8,-6,-8,/,/
N#Cc1ccc(CN2C(=O)NC3(CCCCCC3)C2=O)cc1,9,1,-12,-8,-9,-6,/,/
Cc1ccc(NC(=O)COc2ccccc2CNC(C)(C)CC(C)(C)C)cc1,1,90*,12,5,34,-12,53*,59*
Fc1ccc(-c2cn3ccccc3n2)cc1,-164,-151,14,-110,7,-88,/,/
O=C(CSc1ccccn1)Nc1nonc1[N+](=O)[O-],18,95*,/,13,/,5,80*,29
C=CCN1C(=O)C(O)(CC(=O)c2ccco2)c2cc(Br)ccc21 (stereo not drawn),2,59*,30,9,-4,-3,35,/
C=CC(=O)Nc1ccc(N(C)c2ccnc(Nc3ccc(N4CCN(C)CC4)cc3)n2)cc1,-8,93*,/,4,/,25,63*,16
CC[C@H](C)[C@H]1O[C@]2(CC[C@@H]1C)C[C@@H]1C[C@@H](CC=C(C)[C@@H](O[C@H]3C[C@H](OC)[C@@H](O[C@H]4C[C@H](OC)[C@@H](O)[C@H](C)O4)[C@H](C)O3)[C@@H](C)C=CC=C3CO[C@@H]4[C@H](O)C(C)=C[C@@H](C(=O)O1)[C@]34O)O2,0,100*,103*,15,87*,4,23,/
Cc1ccc(CNC(=O)CN(c2ccc(C)cc2)S(=O)(=O)c2c(C)nn(C)c2C)cc1,5,53*,-13,4,12,11,51*,63*
Cc1ccc(NS(=O)(=O)c2c(C(=O)N3CCCCCC3)c(C)n(C)c2C)c(C)c1,-25,-20,9,-4,-1,-5,/,/
N#Cc1ccc(COC(=O)CC(NC(N)=O)c2ccc(Cl)cc2)cc1 (stereo not drawn),1,13,-15,-3,/,-19,/,/
COC(=O)/C(=C\Nc1ccc(Cl)c2ccccc12)c1ncc(C(F)(F)F)cc1Cl,5,59*,-2,10,0,3,4,/
O=C(OCC(=O)N1CCN(C(=O)c2ccco2)CC1)c1cc(-c2ccco2)nc2ccccc12,17,-5,-8,18,1,4,/,/
CN(C)c1ccc(/C=N/NC(=O)c2ccc(NC(=O)c3ccccc3)cc2)cc1,0,57*,17,8,13,0,11,/
C(=C\c1ccccc1)/C=N/Nc1nc(N2CCCCC2)nc(N2CCCCC2)n1,3,57*,0,1,-8,0,16,/
C/C(=N\NC(=O)c1cc(Br)ccc1O)c1ccccn1,-135,57*,96*,-28,105*,66*,39,50*
CCC(C)c1ccc(NC(=S)NC2CCN(Cc3ccccc3)CC2)cc1 (stereo not drawn),0,76*,36,9,111*,33,29,/
Cc1cc(NC(=O)c2ccc(NC(=O)c3cccs3)cc2)no1,-16,-1,-1,-10,6,5,/,/
O=C(O)c1ccccc1NS(=O)(=O)c1cccc(NS(=O)(=O)c2cc(Br)ccc2Br)c1,11,-4,-1,11,3,-3,/,/
O=C1C(N2CCOCC2)=C(n2nnc3ccccc32)C(=O)c2ccccc21,2,73*,110*,43,120*,-13,33,/
C/C(=N\NC(=O)Cc1ccc(Cl)cc1)c1ccccc1O,16,57*,9,-7,68,0,44*,43*
Nc1[nH]n2c(=O)cc(-c3ccccc3)nc2c1N=Nc1ccccc1,6,58*,92*,-1,45,-1,47*,43*
CC1(C(=O)OCC(=O)Nc2nc(-c3ccc(F)c(F)c3)cs2)CC1(Cl)Cl (stereo not drawn),-4,42,6,-29,/,13,/,/
Cc1ccc(S(=O)(=O)N2CCC(C(=O)NNC(=O)c3ccccc3O)CC2)cc1,25,11,50,15,/,0,/,/
O=C(OCC(=O)N1CCN(C(=O)c2ccco2)CC1)c1cc(-c2ccc(Cl)c(Cl)c2Cl)nc2ccccc12,-22,57*,29,2,8,-5,8,/
SMILES,697 NFkB inh,Mdm2 MdmX PPI,CSC inhib,Jurkat NFkB inh,Beta apoptosis,Gli-Sufu antag,Mdm2-MdmX conf,FLuc counter
O=C(Nc1cccc(S(=O)(=O)Nc2ccc(Cl)cc2)c1)c1ccc[n+]([O-])c1,9,-5,6,-8,-4,10,/,/
Cc1cccc([C@@H]2[C@@H]3C(=O)N(Cc4ccccc4)C(=O)[C@@H]3[C@]3(Cc4ccc(Cl)cc4)C(=O)N(c4ccc(Br)cc4)C(=O)N23)c1,9,90*,-4,0,11,-2,99*,49*
CC1CCN(C(=O)c2[nH]cnc2C(=O)Nc2cccc(Cl)c2)CC1,-15,-6,3,5,-11,-12,/,/
O=C1N(c2ccccc2C(F)(F)F)O[C@@]1(c1ccccc1)C1CCCC1,12,77*,61,12,-2,-19,51*,56*
CCn1c(=O)cc(SCC(=O)N2CCN(c3ccccc3F)CC2)c2ccccc21,-18,56*,24,3,-2,9,44*,86*
COc1ccc(-c2cc(CCCC(=O)NCCc3ccc(OC)cc3OC)no2)cc1,16,5,-1,5,-5,-4,/,/
Cc1nn(C)c(C)c1NS(=O)(=O)c1ccc(Cl)cc1,-1,-5,-5,-3,-4,-4,/,/
CCOC(=O)C1=C(C)N=c2s/c(=C\c3ccc(O)c([N+](=O)[O-])c3)c(=O)n2C1c1ccccc1OC (stereo not drawn),3,13,51,4,31,-9,/,/
CN(C)S(=O)(=O)N1CCN(CC(=O)Nc2ccc(F)cc2)CC1,1,-2,-2,3,-3,-1,/,/
O=c1cc(N2CCCCC2)c(-c2ccccc2)n[nH]1,7,-13,-5,-6,-3,7,/,/
C=CCSC(=C(C#N)C#N)c1cc2c([nH]1)CCCC2,-23,81*,101*,9,14,15,16,/
COc1ccc(C(CNC(=O)c2oc3cc(C)c(C)cc3c2C)N2CCCCC2)cc1 (stereo not drawn),-15,51*,7,14,0,21,-10,/
CC(=O)Nc1ccc(S(=O)(=O)Nc2cccc3cccnc23)cc1,4,18,-11,7,2,-4,/,/
CCOC(=O)CNc1ncc(C(F)(F)F)cc1Cl,10,15,-8,5,-7,-2,/,/
O=C(Nc1cccc(Cl)c1)Nc1cccc(Cl)c1,-29,6,-11,-13,43,-4,/,/
